High-throughput results: PubChem BioAssay, National Center for Advancing Translational Sciences (NCATS)
CtBP-E1A blk – CtBP/E1A binding inhibition | AID 651724 | AlphaScreen GST-E1A/His-CtBP binding, 1536-well; active compounds read low | activity change, % (no concentration beside the values) | 340,000 compounds, 0.49% hits; in the data active = activity change below about -65%; inconclusive = mostly about -30% to -63%; also: % is scaled to controls: 0 for no effect and ±100 for the full control effect
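In 5 uL wells, 23 nL compound meets equimolar GST-E1A and His-CtBP (5X stock 125 nM each) for 2 h, 37 °C. Beads (5X, 50 ug/mL) then 1 h, 37 °C, dark.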
p53 reactivator – re-activators of mutant p53; Potency, µM (doses to about 92.2 µM), without a hit: at the top dose activity change, positive = activation, most hits filed as activators; H1299 p53-A138V BP100-luciferase reporter, luminescence, 24 h; 320,000 compounds, 0.063% hits; also: potency is read from the fitted curve at half-maximal effect; % of control where 0% means no effect; nearly all actives have a fitted effect of over 45% in size
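p53-null H1299 cells stably carrying temperature-sensitive p53-A138V and a BP100-luciferase reporter were pinned with compounds (4-point, 1:5 series) and held 24 hrs at 37 deg C. Luminescence was read 10 min after detection reagent.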
Six1-Eya2 inh – Six1/Eya2 interaction inhibition | Q15475+O00167 | AlphaScreen GST-Six1/His-Eya2 binding, biochemical; active compounds read low | activity change, % (concentration not given with the values) | 360,000 compounds, 0.56% hits | AID 651725; in the data active = activity change below about -65%; inconclusive = mostly about -30% to -63%; also: % is scaled to controls: 0 for no effect and ±100 for the full control effect
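GST-Six1 + His-Eya2 (5X stock: 250/500 nM); Tris pH 8.0, 300 mM NaCl, 0.05% BSA, 0.02% Tween 20; GSH donor/Ni acceptor beads; 1 h 37 °C dark; AlphaScreen readout.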
Gal4-VP16 FLuc – inhibits Gal4-VP16 luciferase reporter, ROR gamma counter-screen; Drosophila S2 Gal4-VP16 UAS-luciferase, luminescence, 20 h; Potency, µM (series often up to 53.6 µM), without a hit: at the highest dose activity, negative = inhibition, most hits filed as inhibitors; 310,000 compounds, 3.5% hits;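 also: Gal4-VP16 expression switched on by copper sulfate through the metallothionein promoter; potency is read from the fitted curve at half-maximal effect; % is scaled to controls: 0 for no effect and ±100 for the full control effect; nearly all actives have a fitted effect of over 50% in size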
RORg inh – ROR gamma (mouse) transcription inhibition; P51450; Drosophila S2 Gal4-RORgamma UAS-luciferase reporter, 20 h; Potency, µM (highest dose often 53.6 µM), inactives show top-dose activity change, negative = inhibition, actives largely listed as inhibitors; 310,000 compounds, 5.4% hits; AID 2551; also: potency is read from the fitted curve at half-maximal effect; % is scaled to controls: 0 for no effect and ±100 for the full control effect; nearly all actives have a fitted effect of over 60% in size
Target sequence (P51450 whole entry, looked up, the tested form may be a part): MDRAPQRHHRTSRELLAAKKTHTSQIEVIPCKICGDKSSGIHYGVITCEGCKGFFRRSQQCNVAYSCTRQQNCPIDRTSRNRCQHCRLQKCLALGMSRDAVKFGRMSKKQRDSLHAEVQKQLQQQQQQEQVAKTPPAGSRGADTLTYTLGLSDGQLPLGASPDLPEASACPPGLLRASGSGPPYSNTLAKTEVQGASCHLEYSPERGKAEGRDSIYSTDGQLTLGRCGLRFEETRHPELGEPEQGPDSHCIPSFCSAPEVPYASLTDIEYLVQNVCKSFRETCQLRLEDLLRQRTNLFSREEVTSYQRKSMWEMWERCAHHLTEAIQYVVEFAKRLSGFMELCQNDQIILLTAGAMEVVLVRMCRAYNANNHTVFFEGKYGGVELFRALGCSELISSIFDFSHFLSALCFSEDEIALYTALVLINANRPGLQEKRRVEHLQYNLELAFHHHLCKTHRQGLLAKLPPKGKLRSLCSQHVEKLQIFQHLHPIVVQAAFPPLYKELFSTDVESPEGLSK
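Schneider cells (Drosophila), stable Gal4 DBD–ROR gamma + UAS-luc; 1 hr cmpd preincubation; Cu2+ induction 700 uM final; 20 hr ambient; luminescence.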
* hit, by the source's call; u = inconclusive; x = no result shown; [ ] = another dose, or the depositor's remark. Only some compounds are listed: those with a hit (about 5.4% of all), similar ones and a draw of the others. Unless noted, calls follow the shape of the dose curve; as a rule, active = well fitted curve in the direction sought with a large enough effect; inconclusive = small, poorly fitted or top-dose-only effect, or another doubt; inactive = no such curve, though single readings can be large; an effect the other way counts as inactive or inconclusive.

SMILES	CtBP-E1A blk	p53 reactivator	Six1-Eya2 inh	Gal4-VP16 FLuc	RORg inh
O=C(N/N=C/c1ccccc1)c1c(O)c2ccccc2[nH]c1=O	-1.0	u	2.9	-9.7%	u
COc1ccc(N=C(C)C2=C(O)c3ccccc3C2=O)cc1	23.0	u	17.1	u	-41.0%
COc1ccc(NC(=O)c2ccc(-c3ccc(-c4noc(C)n4)cc3C)cc2)cc1OCCN(C)C	x	x	x	u	14.1µM*
C(#Cc1ccccc1)C[N+]1(CC#Cc2cccc3ccccc23)CCCC1	-10.6	-14.2%	-1.8	15.8µM*	-1.2%
c1csc(C2=NNC(=NC3CCCCC3)SC2)c1	-6.9	u	-13.2	-21.6%	u
O=C(CNc1ccc(Cl)cc1)NNC(=S)NCc1ccccc1	3.7	2.6%	2.2	u	10µM*
CC(NC(=S)Nc1ccc(OC(F)F)c(Cl)c1)C(C)(C)C (stereo unspecified)	7.1	-1.4%	-1.4	12.6µM*	2.82µM*
OC[C@@H]1OC(O)[C@H](O)[C@H](O)[C@H]1O (stereo partly specified)	x	x	x	-14.4%	14.5%
COc1c(-c2coc3cc4c(cc3c2=O)CC(O)C(C)(C)O4)ccc2c1C=CC(C)(C)O2 (stereo unspecified)	x	x	x	-4.2%	1.12µM*
Cc1ccc(CN2CC(N3CCN(C)CC3)CS2(=O)=O)cc1 (stereo unspecified)	1.6	x	5.0	x	x
O=C(O)c1cccc(NC(=S)NC(=O)c2ccc(-c3ccccc3)cc2)c1	2.0	-13.1%	0.7	-20.6%	8.2%
CCNC(=S)N1CCN(c2nc(-c3cccc(OC)c3)cs2)CC1	-5.5	-7.3%	-17.9	u	13.8%
Nc1nc(Sc2ccc(C(F)(F)F)cc2[N+](=O)[O-])n[nH]1	-0.2	6.6%	-2.8	25.5%	13.3%
C/C(=N\NC(=O)c1cccc(C)c1)c1cccc(NC(=O)c2ccco2)c1	-4.9	3.7%	-8.0	-12.3%	-29.0%
O=C(Nc1nc(-c2ccccn2)cs1)C1CCCC1	-7.5	6.0%	u	u	8.91µM*
O=C(Nc1cccc(-c2nn[nH]n2)c1)c1cccs1	u	21.4%	u	10µM*	7.94µM*
COC(=O)C1(c2ccccc2)NC(c2ccc(O)cc2)C2C(=O)N(c3ccc4c(c3)OCO4)C(=O)C21 (stereo unspecified)	-20.1	-5.9%	-0.3	0.3%	0.6%
CSc1ccc(S(=O)(=O)NCC(=O)OCC(=O)N2CCCCC2C)cc1[N+](=O)[O-] (stereo unspecified)	3.7	0.8%	-0.1	x	x
Cc1ccc(-c2cc(C(F)F)nc(S(C)(=O)=O)n2)cc1	6.4	-12.2%	1.0	u	10µM*
COC(=O)C/C=C\[C@@H](C)[C@@H](/C=N\OCC[C@H]1C=C[C@H](OC(C)=O)[C@@H](COC(C)=O)O1)NS(=O)(=O)c1ccc(C)cc1	x	x	x	-5.5%[10 µM]	1.1%[10 µM]
COc1cccc(N2CCN(C(=S)Nc3cc(C)cc(C)c3)CC2)c1	9.1	2.0%	1.1	-2.0%	3.98µM*
CCCCNC(=O)C1(C)CCN1C(=O)c1ccc(C)c(F)c1 (stereo unspecified)	0.9	x	0.1	x	x
CCOC(=O)CC(=O)CSc1ncnc2c1nnn2-c1ccc(OC)cc1	-7.5	7.2%	-13.1	-3.1%	8.91µM*
Cc1onc(-c2ccccc2Cl)c1C(=O)Oc1cc(N)n(S(=O)(=O)c2ccc(F)cc2)n1	u	15.7%	-81.3*	-3.3%	-0.5%
Cc1ccc(NC(=S)C2=C(O)c3ccccc3N(C)S2(=O)=O)cc1	-1.1	-6.9%	-2.0	17.8µM*	u
SMILES	CtBP-E1A blk	p53 reactivator	Six1-Eya2 inh	Gal4-VP16 FLuc	RORg inh
CCCCCCCC(=O)N/N=C/c1ccc([N+](=O)[O-])o1	x	23.7%	-7.1	u	-22.0%
CC(=O)N1[C@H](Cc2ccccc2)C=C[C@]1(C)C(=O)NCc1ccccn1	-0.7	3.0%	-4.2	14.2%	-4.9%
CCOc1ccc(-n2c(N)c(-c3nc4ccccc4[nH]3)sc2=S)cc1	-5.1	3.4%	0.8	u	u
Nc1nonc1-n1nnc(C(=O)N/N=C/c2ccccc2)c1CN1CCc2ccccc21	-3.1	1.4%	-12.8	-6.9%	-7.5%
C/C(=N\n1cnnc1)c1ccccc1	15.8	2.8%	0.4	1.7%	-0.8%
O=c1c2cc(Cl)ccc2nc(-c2ccccc2Cl)n1O	x	-5.1%	0.0	20µM*	u
CCC(C)(C)N(C(=O)CCC(=O)Nc1cc(C)on1)C(C(=O)NC(C)(C)C)c1ccc(OC)cc1 (stereo unspecified)	0.8	4.4%	0.7	3.6%	42.4%
O=C1OC(c2ccc(F)cc2)=C/C1=C\c1ccc(O)cc1	x	x	-2.8	u	6.31µM*
CN(C)c1ccc(-c2nccc(NCc3ccccc3)n2)cc1	x	x	x	-9.6%	-7.3%
CCOC(=O)N1CCN(S(=O)(=O)c2ccc(C(=O)Nc3nnc(CSC)o3)cc2)CC1	-10.0	0.0%	u	u	12.6µM*
Cc1csc(SCC(=O)Nc2ccccc2C)n1	-2.8	7.4%	1.5	x	x
O=C(Nc1nc2ccccc2s1)C1CCCO1 (stereo unspecified)	4.2	u	-2.2	-21.9%	-2.8%
CC(OC(=O)c1ccc(C(C)(C)C)cc1)C(=O)NC1CCCCC1C (stereo unspecified)	0.0	3.2%	9.8	14.1µM*	42.4%
C=C1C2CC[C@@]3(C)C(c4ccoc4)OC(=O)C[C@@]13OC1CC(OC(C)=O)C(C)(C)C(CC(=O)OC)[C@@]12C (stereo partly specified)	x	x	x	-0.9%	2.82µM*
CC(=O)N/N=C(\C)c1cccc(C(F)(F)F)c1	11.6	1.1%	1.5	17.8%	-1.6%
Cc1cc(C)n(CC(=O)NNC(=O)c2ccc(S(C)(=O)=O)cc2)n1	15.8	5.6%	3.7	x	x
Cc1ccc(-c2cc3nc(-c4ccccc4)cc(NCCCO)n3n2)cc1	8.2	x	6.2	x	x
COc1ccccc1/C=C/C=N/NC(=O)c1cc(-c2ccco2)[nH]n1	-5.6	-0.5%	-24.7	u	11.2µM*
Cc1cccc(C(=O)Nc2cc(S(=O)(=O)N3CCOCC3)ccc2N2CCCC2)c1	3.6	-6.2%	-7.4	x	x
CCOC(=O)c1c(C)[nH]c(C(=O)OCc2ccc([N+](=O)[O-])cc2)c1C	-2.2	9.3%	-9.7	-9.6%	-0.7%
S=C(NCCc1ccccc1)N/N=C/c1ccccc1Cl	-8.3	24.4%	-1.5	u	11.2µM*
CCCCn1c(-c2csc3c2CCC(C)C3)n[nH]c1=S (stereo unspecified)	-6.3	-12.6%	-9.3	2.51µM*	0.794µM*
Cc1cc(C)nc(-n2nc(C)cc2NC(=O)CNC(C)c2ccccc2)n1 (stereo unspecified)	7.2	2.2%	10.7	-26.6%	1.58µM*
CCOC(=O)c1c(NC(=S)NCc2ccccc2)sc2c1CCN(C(=O)OCC)C2	2.7	-2.9%	-1.8	4.47µM*	2µM*
O=C(O)c1cccc(NC(=S)NC(NC(=O)c2cccc([N+](=O)[O-])c2)C(Cl)(Cl)Cl)c1 (stereo unspecified)	-19.4	15.1%	u	-9.8%	10.8%
COc1cc(-c2nc(CN3CCCN(C(=O)c4ccco4)CC3)c(C)o2)ccc1F	0.1	1.9%	2.4	-6.1%	-7.7%
Cc1ccc(C(=O)Nc2nnc(C)s2)cc1	1.2	u	6.7	-17.6%	10µM*
c1ccc2cc(C3OCC4(CCCC4)CO3)ccc2c1	0.0	x	8.5	x	x
